Shown is part of a subset that was picked to be rich in hits.
ER stress death = ER stress cell death inhibition | CSM14.1 thapsigargin ER stress survival, ATP luminescence | relative survival (cellular ATP), % at 15 µg/mL (by protocol) | hit rate 0.33% among 48,000 | AID 1010;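 active = survival measured by cellular ATP above 50% at 15 µg/ml in the first screen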;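 also: cell death triggered by about 15 µM thapsigargin; ATP read 24 h after thapsigargin was added; plate controls were thapsigargin with DMSO for no effect and DMSO without thapsigargin for full effect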
* hit, by the source's call.

SMILES	ER stress death
O=C(COc1ccc(Cl)cc1)N1CCN(Cc2cccc(F)c2)CC1	-2.3
CCCCSc1nnc(NC(=O)Cn2c[n+]([N-][N+](=O)[O-])cn2)s1	5.5
COc1ccc(Br)cc1CN1CCN(C(=O)COc2ccc(Cl)cc2)CC1	23.5
COc1ccc(CN2CCN(C(=O)COc3ccc(Cl)cc3)CC2)cc1OCc1ccccc1	69.2*
O=c1c2cc(I)ccc2nc(/C=C/c2ccccc2O)n1-c1ccccc1	16.2
